# Reference: PMC4336329 (PLoS ONE, 2015)
# About 14,000 (4.5%) of roughly 310,000 compounds showed an effect of 50% or more. Effects have a minus sign here. This excerpt belongs to a sample that is enriched for strong results.
# Target: human ether-à-go-go-related gene (hERG) potassium channel (human, UniProt Q12809)
# Experiment: primary screen, population patch clamp on CHO cells stably expressing hERG; higher = less effect of the substance
# 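Note: peak tail current of the secondary pulse compared with the same well before compound.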
# Sequence of human ether-à-go-go-related gene (hERG) potassium channel (Q12809 whole entry, looked up): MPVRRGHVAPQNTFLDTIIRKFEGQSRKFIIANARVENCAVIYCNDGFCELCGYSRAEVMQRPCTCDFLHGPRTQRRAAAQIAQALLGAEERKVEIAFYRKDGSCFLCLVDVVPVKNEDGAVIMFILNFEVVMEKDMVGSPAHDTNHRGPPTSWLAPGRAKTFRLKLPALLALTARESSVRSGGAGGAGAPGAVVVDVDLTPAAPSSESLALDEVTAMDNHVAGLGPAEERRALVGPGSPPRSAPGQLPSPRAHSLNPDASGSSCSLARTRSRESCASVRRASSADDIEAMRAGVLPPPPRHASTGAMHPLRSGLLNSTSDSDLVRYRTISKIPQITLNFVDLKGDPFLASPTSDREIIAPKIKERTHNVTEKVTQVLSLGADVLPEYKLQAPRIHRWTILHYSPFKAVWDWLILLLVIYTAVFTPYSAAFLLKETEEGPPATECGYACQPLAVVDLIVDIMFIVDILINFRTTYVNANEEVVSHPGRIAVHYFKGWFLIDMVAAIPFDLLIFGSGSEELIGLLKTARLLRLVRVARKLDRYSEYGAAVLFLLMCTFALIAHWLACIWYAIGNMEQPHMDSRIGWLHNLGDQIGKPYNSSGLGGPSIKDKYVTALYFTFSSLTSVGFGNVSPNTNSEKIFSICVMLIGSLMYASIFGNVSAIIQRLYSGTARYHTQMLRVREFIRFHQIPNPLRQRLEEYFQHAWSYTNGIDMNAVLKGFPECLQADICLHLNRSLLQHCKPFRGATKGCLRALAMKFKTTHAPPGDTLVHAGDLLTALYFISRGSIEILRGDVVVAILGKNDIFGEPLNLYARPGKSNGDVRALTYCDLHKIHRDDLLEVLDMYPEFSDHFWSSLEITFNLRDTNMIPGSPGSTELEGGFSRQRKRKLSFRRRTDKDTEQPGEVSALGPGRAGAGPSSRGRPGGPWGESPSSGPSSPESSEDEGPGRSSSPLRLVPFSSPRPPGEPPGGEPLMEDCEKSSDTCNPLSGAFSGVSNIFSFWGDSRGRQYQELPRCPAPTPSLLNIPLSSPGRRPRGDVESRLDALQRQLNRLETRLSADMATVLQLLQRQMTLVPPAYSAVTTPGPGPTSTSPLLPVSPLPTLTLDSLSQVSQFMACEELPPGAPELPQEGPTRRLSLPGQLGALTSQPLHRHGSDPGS
row,Compound,"hERG current change (%, negative = inhibition) at 10uM"
1,Cc1cc(N2CCN(Cc3cn(C)nc3-c3ccccc3F)CC2)cc(C)n1,-35%
2,O=C(CCl)N(Cc1cc(=O)[nH]c2ccccc12)c1ccccc1,0.288%
3,COc1ccc(CCNC(=O)C23CN(Cc4ccccc4)CC2C(c2ccc([N+](=O)[O-])cc2)=NO3)cc1 (centres unmarked),-74.8%
4,COCCCNC(=O)c1c(N)n(Cc2ccco2)c2nc3ccccc3nc12,-2.08%
5,C=CCN(C(=O)CCC(=O)Nc1cc(C)on1)C(C(=O)NC1CCCC1)c1ccc(CC)cc1 (centres unmarked),-17.5%
6,COc1ccc(OC)c(NC(=O)CSc2nnc(Cc3cccn3C)n2-c2ccc(F)cc2)c1,-10.4%
7,Cc1nc2c3cc(Cl)ccc3n(CCN3CCOCC3)c2s1,-52.2%
8,Cc1ccc(-c2cc(C(=O)NCCCn3ccnc3)c3ccccc3n2)s1,-70.9%
9,CCOC(=O)N1CCC(N2C(=O)c3ccccc3C2Nc2ccc(S(=O)(=O)N(CC)CC)cc2)CC1 (centres unmarked),-62.6%
10,Br.N#Cc1ccc(CSC2=NCCN2)cc1,-4.5%
11,O=C(NCc1cccs1)C1CCCN1C(=O)Nc1ccccc1 (centres unmarked),21%
12,CCOc1cc(CNCCCN2CCOCC2)cc(Br)c1OCC(=O)Nc1cccc(C(F)(F)F)c1.Cl,-70.3%
13,CC(=O)Nc1ccc(S(=O)(=O)NCC2CCC(C(=O)N3CCCCCC3)CC2)cc1 (centres unmarked),5.67%
14,OCCC1CN(Cc2cc3ccccc3o2)CCN1Cc1ccc(F)cc1 (centres unmarked),-11.8%
15,CCOc1ccccc1NC(=O)C(c1ccccc1)N1CCN(CC(=O)N2CCOCC2)CC1 (centres unmarked),-76.1%
16,O=C1c2ccccc2C(=O)C1(CO)c1ccccc1,27.7%
17,C[C@@H](C(=O)NC1CCCC1)N1C(=O)N2CCc3c([nH]c4ccccc34)[C@@]2(C)C1=O,-27.5%
18,COc1ccc(-n2c3c(cc(C(=O)NCc4ccco4)c2=O)C(=O)CC(C)(C)C3)cc1,-56.6%
19,Cc1[nH]c2c(C(F)(F)F)cccc2c1CCN.Cl,-1.49%

row,Compound,"hERG current change (%, negative = inhibition) at 10uM"
1,O=C(C1CC1)N1N=C(c2ccc(Cl)cc2)CC1(O)C(F)(F)F (centres unmarked),-0.113%
2,O=C(N/C(=C\c1ccc([N+](=O)[O-])cc1)C(=O)N1CCCCC1)c1ccccc1Br,-59.4%
3,O=C(CN1CCc2ccccc2C1)Nc1ccccc1N1CCCCCC1.O=C(O)C(=O)O,-5.79%
4,O=C1C2CCCN2C(=O)N1CCN1CCN(CCO)CC1 (centres unmarked),-5.52%
5,Cc1ccc(NC(=O)COC(=O)c2ccc3c(c2)OCCO3)cc1S(=O)(=O)N1CCOCC1,6.16%
6,CCOC(=O)c1[nH]c(C)c(/C(O)=C2\C(=O)C(=O)N(CCCN(C)C)C2c2cccnc2)c1C (centres unmarked),4.27%
7,COc1cc(C(=O)NCC(c2ccco2)N2CCCC2)ccc1OCc1c(C)noc1C (centres unmarked),-21.1%
8,O=C(COc1ccc(Br)cc1CO)Nc1ccccc1,-10.4%
9,COc1ccc(C(=O)NCC(=O)N2CC=C(c3ccccc3)CC2)cc1OC,-37.9%
10,O=C(NC(=S)NCC1CCCO1)c1ccc([N+](=O)[O-])cc1 (centres unmarked),-16.6%
11,CCCCOC(=O)c1sc2nc(N3CCOCC3)c3c(c2c1N)CC(C)(C)OC3,9.29%
12,CCc1ccc(N(C(=O)Cc2cccs2)C(C(=O)NC2CCCCC2)c2cn(C)nc2C)cc1 (centres unmarked),-21.4%
13,CCOC(=O)COc1cccc2c(=O)n(CC(=O)N3CCN(C(=O)OCC)CC3)ccc12,7.65%
14,Cn1c(=O)c2c(nc(N3CCN(c4ccc([N+](=O)[O-])cc4)CC3)n2C)n(C)c1=O,-76.2%
15,C=CC1CN2CCC1CC2[C@@H](OC(=O)c1ccc(OC)cc1)c1ccnc2ccccc12 (some centres unmarked),-37.3%
16,O=C(NCCc1nc2ccccc2[nH]1)/C(=C/c1ccc2c(c1)OCO2)NC(=O)c1ccccc1Cl,-80.6%
17,CCOC(=O)Nc1ccc(C(=O)c2ccncc2)cc1,14.7%
18,CCN1CCSc2ccc(C(=O)Nc3ccc(NC(C)=O)cc3)cc21,1.22%
19,CCOc1ccc(-n2c(C)cc(C(=O)NS(=O)(=O)c3ccc(C)cc3)c2C)cc1,-32.3%

row,Compound,"hERG current change (%, negative = inhibition) at 10uM"
1,COc1ccc(OC)c(N=c2oc3cc(O)ccc3cc2C(N)=O)c1,3.97%
2,CCC(=NC1CCN(Cc2ccccc2)CC1)c1c(O)[nH]c(=O)[nH]c1=O,-52.4%
3,CC(=O)N1CCc2cc(S(=O)(=O)NC(Cc3ccccc3)C(=O)Nc3cc(C)ccn3)ccc21 (centres unmarked),1.38%
4,O=S(=O)(Cc1cc(-c2ccccc2)no1)c1ccccc1,-2.75%
5,COc1ccc(C(=O)NC2CC2)cc1OC1CCN(Cc2cnn(C)c2C)CC1,-27.2%
6,Cc1nnc(SCC(=O)N2CCc3ccccc3C2)n1-c1ccccc1,-23.6%
7,Cc1ccc(NC(=O)CNC(=O)c2cccs2)c(O)c1,15.1%
8,CCN(CC)CCN(C(=O)c1cc(Cl)sc1Cl)c1nc2cc3c(cc2s1)OCO3.Cl,-24.7%
9,CCc1ccc(OCC(=O)Nc2ccc(CN3CCCCC3)cc2)cc1,-18%
10,COC(=O)c1c(S(=O)(=O)NCc2ccccc2)sc(C(=O)O)c1C,6.81%
11,S=c1[nH]c2ccccc2o1,18%
12,O=C(c1cc(-c2ccccc2)nn1CC1CC(c2cccnc2)=NO1)N1CCOCC1 (centres unmarked),-4.25%
13,O=C(CCCSc1nc2ccccc2[nH]1)NCc1ccccc1,-23.9%
14,CC1=CC(C)(C)Nc2ccc(OC(=O)c3ccco3)cc21,-0.0756%
15,Cc1ccc(CC(=O)N2CCN(S(=O)(=O)c3ccccc3)CC2)cc1C,-55.5%
16,Cc1ccc2c(c1)N(CCC(=O)NCCCOC(C)C)C(=O)C(C)O2 (centres unmarked),-0.496%
17,COc1ccccc1CNC(=O)Cn1nnc(-c2ccncc2)n1,1.05%
18,Cc1cc(C[n+]2cc(Cl)ccc2N)c2ncccc2c1.[Br-],-48.1%
